Compound activity: PubChem BioAssay, SRMLSC
Most compounds without a hit are left out; they make up all but 6.3% or so of the library.
MK inhibit = S. pneumoniae MK inhibitors, primary screen, biochemical, PK/LDH-coupled NADH absorbance. mevalonate kinase [Streptococcus pneumoniae D39]. purified MK, PK/LDH-coupled NADH absorbance 340 nm. AID 555, 2006. 65,000 tested, 0.48% active. inhibition, % at 10 µM;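 active means ranked among the strongest by inhibition in the single 10 µM screen, a fixed top-ranked set picked for dose follow-up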
Fluor 339 460 = intrinsic fluorescence of library compounds, ex339/em460 – biochemical, MLSMR library, data from DPM-DC assay, artefact control, profiling panel. compound autofluorescence, ex339/em460 nm, NADH buffer; hits give high values; 1 = no-compound wells, NADH background. fluorescence fold increase at 10 µM. 65,000 tested, 5.5% active;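 active means at 10 µM, mean starting fluorescence two-fold or more over control wells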;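 further: signal is the first read of a kinetic run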
NADH coupling = inhibitors of PK/LDH coupling enzymes, profiling panel, artefact control, biochemical, MLSMR library. coupled PK/LDH NADH assays, four targets. IC50, µM (doses to about 10 µM), for inactives: top-dose inhibition. 65,000 tested, 0.02% active. AID 774, 2007;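 active means single-dose screening hits from any of four coupled enzyme assays that gave an IC50 when retested across doses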;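 further: the DPM-DC format reads NADH fluorescence rather than 340 nm absorbance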
PMK inhibit = S. pneumoniae PMK inhibitors, primary screen, biochemical, mevalonate pathway, pilot trial included. phosphomevalonate kinase (Streptococcus pneumoniae D39). 65,000 tested, 0.49% active. AID 539, 2006. inhibition, % at 10 µM. purified PMK, PK/LDH-coupled NADH absorbance 340 nm;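 active means top-ranked compounds by inhibition in the single 10 µM screen, taking a fixed number of the strongest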;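 further: 0% = full reaction with DMSO carrier and 100% = background rate without enzyme reaction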
Spn DPM-DC inh = S. pneumoniae DPM-DC inhibitors, primary screen, biochemical, PK/LDH-coupled NADH fluorescence. diphosphomevalonate decarboxylase (Streptococcus pneumoniae D39). 65,000 tested, 0.49% active. AID 556, 2006. purified DPM-DC. calls only at 10 µM;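 active means the 320 compounds with the highest percent inhibition in the single-dose primary screen, excluding strongly autofluorescent ones, cut at about 32% in these data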;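 further: kinetic rate of NADH fluorescence loss reporting ADP formed by the decarboxylase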
Abs 340nm = compound light absorbance at 340 nm, profiling panel, artefact control, biochemical, MLSMR library, data from PS, PMK, MK assays | 65,000 tested, under 10 active | AID 708, 2007 | compound absorbance at 340 nm, fold over control | fold change at 10 µM;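 active means at 10 µM dose, initial 340 nm absorbance at least 2 fold that of control wells; inactive means change under 2 fold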;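 further: initial absorbance extrapolated from kinetic A340 decline of NADH oxidation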
The depositor's hits bear a star; i = inactive; · = no result given; + = active, no number.

SMILES	MK inhibit	Fluor 339 460	NADH coupling	PMK inhibit	Spn DPM-DC inh	Abs 340nm
N#CCSC1=Nc2ccccc2C2=NC(CCC(=O)N3CCN(c4ccccc4)CC3)C(=O)N12 (stereo not drawn)	0.0	1.2	4.0%	13.0	i	1.08
Cc1ccc(-c2nc3cc(NC(=O)C(C)C)ccc3o2)cc1C	4.0	3*	3.0%	12.0	·	1.01
Oc1ccc(-c2nc3ncccn3c2Nc2ccc3c(c2)OCCO3)cc1	15.0	1.07	9.0%	12.0	i	1.08
O=C1CCCC2=C1C(c1cccs1)n1nc(SCc3ccccc3F)nc1N2 (stereo not drawn)	4.0	2.16*	2.0%	0.0	i	1.03
COc1ccc(OCC(=O)N2CCN(c3nnc(-c4ccccc4)c4ccccc34)CC2)cc1	1.0	1.13	9.0%	26.0*	i	1.06
COc1ccc(N2C(=O)c3ccccc3NC23CCCCC3)cc1	2.0	2.2*	4.0%	6.0	·	1.05
CCCCNC(=O)CSc1nc2ccc(N3CCOCC3)cc2c(=O)n1CCc1ccccc1	10.0	2.34*	10.0%	10.0	i	1.01
O=C(O)c1ccc(COc2ccc3c4c(c(=O)oc3c2)CCC4)o1	11.0	3.5*	12.0%	13.0	·	1.09
O=C(Nc1ccccc1F)N(CCCN1CCOCC1)Cc1cc2cc3c(cc2[nH]c1=O)OCCO3	15.0	3.77*	10.0%	3.0	i	1.04
[O-][n+]1c2ccc3nonc3c2nn1-c1ccccc1Cl	4.0	1.34	6.0%	14.0	i	0.99
Cc1ccc2c(c1)[nH]c1c(=O)n(CCN3CCCCC3)cnc12	0.0	1.67	6.0%	11.0	i	1.08
CC1(C(=O)N(CC(=O)NC2CCCC2)C2CCCC2)CC(=O)N=C2C=CC=CN21 (stereo not drawn)	5.0	3.75*	7.0%	8.0	·	1
CC(=O)Nc1nc2ccc(-c3nc4ccccc4o3)cc2s1	0.0	2.23*	5.0%	9.0	·	1.12
CCOC(=O)C1CCN(CC(=O)Nc2c(C(=O)OC)[nH]c3ccccc23)CC1	16.0	1.42	9.0%	10.0	i	1.01
O=C(CN1CCN(c2ncccn2)CC1)N1CCN(C(c2ccccc2)c2ccccc2)CC1	49.0*	1.13	16.0%	0.0	i	1.1
COc1ccc(F)cc1S(=O)(=O)Nc1ccc(C)cc1	14.0	1.07	5.0%	0.0	i	1.01
COc1ccc(-c2nc(C#N)c(NCCc3ccccc3)o2)cc1	9.0	3.63*	11.0%	12.0	·	1.04
CC(C)c1nc(N2CCCC2)c(C#N)c2c1CCCC2	1.0	2.12*	1.0%	0.0	·	1.05
O=c1[nH]c(CSc2nnc(-c3ccncc3)n2Cc2ccco2)nc2ccccc12	4.0	1.06	7.0%	15.0	i	0.99
O=c1[nH]c(CN2CCCCC2)nc2c1C1(CCCC1)Cc1ccccc1-2	6.0	1.11	2.0%	1.0	i	1.03
CCCCc1c(O)n2c(nc3ccccc32)[nH]c1=O	4.0	1.04	1.0%	0.0	i	1.01
COc1ccc(-n2nc(C(=O)NCC(=O)NCc3ccco3)c3ccccc3c2=O)cc1	7.0	1.15	4.0%	5.0	i	1.02
Cc1ccc(-c2nc3cnccn3c2Nc2ccccc2)o1	10.0	2.12*	9.0%	7.0	·	1.08
O=S(=O)(c1ccc2c(c1)C(=NO)c1cc(S(=O)(=O)N3CCCCC3)ccc1-2)N1CCCCC1	9.0	2.02*	6.0%	8.0	i	1.04
COc1ccc(OC)c(N2C(=O)CC(Cc3ccc(C)cc3)C2=O)c1 (stereo not drawn)	4.0	1.07	1.0%	0.0	i	1.05
SMILES	MK inhibit	Fluor 339 460	NADH coupling	PMK inhibit	Spn DPM-DC inh	Abs 340nm
CCOC(=O)c1oc2ccccc2c1NC(=O)c1ccccc1OC	5.0	1.49	6.0%	13.0	i	1.03
COc1cccc(C2=NOC(C(=O)NC3CCCCC3)C2)c1 (stereo not drawn)	2.0	1.09	4.0%	9.0	i	1.01
COC(=O)C1=C(C)N=C2SCCC(=O)N2C1/C=C/c1ccccc1 (stereo not drawn)	9.0	1.13	4.0%	3.0	i	0.98
CCCn1c(SCC(=O)NC(=O)NCc2ccco2)n[nH]c1=O	0.0	1.01	3.0%	13.0	i	1
O=C(Cn1c(=O)c2c(ncn2Cc2ccccc2)n(Cc2ccccc2)c1=O)N1CCCC1	0.0	1.08	5.0%	14.0	i	1
O=C(Oc1ccc(-c2nnco2)cc1)N(c1ccccc1)c1ccccc1	7.0	1.08	4.0%	4.0	i	1.04
Cc1cccc(-c2nc(CS(=O)CC(=O)NC3CCCC3)c(C)o2)c1 (stereo not drawn)	2.0	1.07	3.0%	5.0	i	1.06
COCCn1c(N)c(S(=O)(=O)c2cccs2)c2nc3ccccc3nc21	9.0	3.93*	10.0%	10.0	·	1.11
Cc1ccc(C)c(Cc2c(C)nc3c(C(=O)N4CCOCC4)cnn3c2C)c1	0.0	3.75*	10.0%	10.0	i	1.03
COc1cc(CN(C)CCc2ccccn2)cc(OC)c1OC	52.0*	1.13	22.0%	15.0	i	1.05
CCc1nc(N2CCN(C(=O)c3ccccc3)CC2)c(C#N)c2c1COC(C)(C)C2	3.0	2.26*	2.0%	1.0	·	1.05
Cc1ccc(-c2ccc(CCC(=O)O)n2Cc2ccco2)cc1	8.0	1.27	8.0%	15.0	i	1.04
COc1ccc2c(CC(=O)Nc3ccc(OC)c(NS(=O)(=O)c4ccc(F)cc4)c3)coc2c1	0.0	1.05	5.0%	14.0	i	1.05
COc1ccc(-c2nc(-c3ccncc3)no2)cc1OC	0.0	1.12	5.0%	13.0	i	1.03
CCCCCCC(=O)N1CCN(c2cc3c(cc2F)c(=O)c(C(=O)O)cn3CC)CC1	0.0	1.03	4.0%	7.0	i	1.01
Cc1noc(C)c1CSc1nc2ccccc2s1	5.0	1.11	7.0%	16.0	+	1.01
COc1ccc2c(c1)CCc1cc(C(=O)N3CCN(c4ccc(N5CCOCC5)nn4)CC3)sc1-2	15.0	2.46*	6.0%	11.0	·	1.02
CCCCNC(=O)c1ccc(NC(=O)C2CCCO2)cc1 (stereo not drawn)	12.0	1.08	4.0%	0.0	i	1.05
COc1ccc(-c2ccc(-c3noc(-c4cccs4)n3)c(OC)n2)cc1	6.0	3*	2.0%	1.0	·	1.04
Cc1nc2c(ccc3nc(NC(=O)c4ccc5c(c4)OCCO5)sc32)s1	11.0	2.38*	12.0%	13.0	i	1.01
Cn1nc(-c2ccc(Cl)cc2)c2cc(C(=O)NCC3CCCO3)sc21 (stereo not drawn)	2.0	2.14*	5.0%	8.0	·	1.06
